Results: PubChem BioAssay (NCI)
Where “and” joins values, the source holds several entries; their conditions need not be identical. Identical values can stand only once. This is part of a sample that, as a whole, favours compounds with a hit. Of some 83,000 tested, about 20% had one in any assay.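 A percent growth of 40 corresponds to 60% growth inhibition; 0 means no net growth; -100 means all cells died. Active threshold: below 10.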 Calls of active or inactive are those of the source.

Columns and labels:
Test in all cases: NCI-60 one-dose screen, 48 h (100 = growth as untreated, 0 = no growth, -100 = all killed)
[1] = test system: SK-MEL-2 melanoma; settings: 10 µM
[2] = test system: SN12C renal; settings: 10 µM
[3] = test system: UO-31 renal; settings: 10 µM
[4] = test system: TK-10 renal
[5] = test system: ACHN renal; settings: 10 µM
[6] = test system: CAKI-1 renal; settings: 10 µM
[7] = test system: A498 renal; settings: 10 µM
[8] = test system: CCRF-CEM leukemia; settings: 10 µM
[9] = test system: MOLT-4 leukemia; settings: 10 µM
[10] = test system: SR leukemia; settings: 10 µM
[11] = test system: RPMI-8226 leukemia; settings: 10 µM
[12] = test system: OVCAR-8 ovarian; settings: 10 µM
[13] = test system: OVCAR-5 ovarian; settings: 10 µM
[14] = test system: OVCAR-4 ovarian; settings: 10 µM
[15] = test system: SK-OV-3 ovarian; settings: 10 µM
[16] = test system: OVCAR-3 ovarian; settings: 10 µM
[17] = test system: HS 578T breast; settings: 10 µM
[18] = test system: NCI/ADR-RES ovarian; settings: 10 µM
[19] = test system: IGROV1 ovarian; settings: 10 µM
[20] = test system: EKVX NSCLC; settings: 10 µM

Measured: growth

CC1(C(N)=O)CCC(C(=O)O)C1(C)C (configuration not stated)
inactive: [1] 104% | [2] 89.1% | [3] 85.9% | [4]; 10 µM unless noted 97.7% | [5] 102% | [6] 99% | [7] 106% | [8] 104% | [9] 123% | [10] 111% | [11] 100% | [12] 105% | [13] 98.2% | [14] 102% | [15] 94.4% | [16] 119% | [17] 105% | [18] 110%

COC(=O)c1ccccc1N(C)C
inactive: [1] 99.4% | [2] 103% | [3] 87.5% | [4]; 10 µM unless noted 94.8% | [5] 113% | [6] 96.2% | [7] 79.6% | [8] 95.5% | [9] 90.1% | [10] 78.2% | [11] 100% | [12] 105% | [13] 114% | [14] 101% | [15] 95.7% | [19] 106% | [16] 106% | [17] 105% | [18] 101%

c1ccc2c(c1)Sc1ccccc1S2
inactive: [1] 112% | [2] 93.2% | [3] 98.9% | [4]; 10 µM unless noted 99.4% | [5] 109% | [6] 103% | [7] 94.3% | [8] 97.3% | [9] 111% | [10] 117% | [11] 99.2% | [12] 99.3% | [13] 108% | [14] 98.8% | [15] 112% | [19] 106% | [16] 113% | [17] 102% | [18] 101%

Cc1c(C(=O)O)c(=O)n(-c2ccccc2)n1C
inactive: [1] 116% | [20] 103% | [2] 105% | [4]; 10 µM unless noted 123% | [5] 109% | [6] 98.3% | [8] 108% | [9] 113% | [11] 107% | [12] 103% | [13] 110% | [15] 107% | [19] 117% | [16] 141% | [18] 101%

O=c1cc2oc3cc(O)c(O)cc3c(-c3ccccc3O)c-2cc1O
inactive: [1] 110% | [20] 84% | [2] 66.4% | [4]; 10 µM unless noted 108% | [5] 24% | [7] 48% | [8] 11% | [9] 63.8% | [10] 82.7% | [11] 12.1% | [12] 75.1% | [13] 94.8% | [14] 70.1% | [15] 57.4% | [19] 63.9% | [18] 78.4%

CCCCCCCO
inactive: [1] 134% | [2] 99.4% | [3] 82.1% | [4]; 10 µM unless noted 117% | [5] 92.5% | [6] 110% | [7] 105% | [8] 103% | [9] 96.4% | [10] 91.5% | [11] 102% | [12] 99.7% | [13] 87.5% | [14] 97.9% | [15] 106% | [19] 115% | [16] 115% | [17] 102% | [18] 107%

CCN=c1cc2sc3cc(NCC)c(C)cc3nc-2cc1C
active: [20] -7.52% | [2] -83.1% | [6] -56% | [9] 8.77% | [11] 2.43% | [12] -16.3% | [16] -33.8%
inactive: [1] 26.5% | [5] 53% | [7] 47.7% | [8] 14% | [10] 13.4% | [13] 27.5% | [14] 17.2% | [15] 16.1% | [19] 15.2% | [17] 50.8% | [18] 19.9%

c1cc2cccc3c4cccc5cccc(c(c1)c23)c54
inactive: [1] 98.7% | [20] 104% | [2] 98.6% | [4]; 10 µM unless noted 102% | [5] 102% | [7] 116% | [8] 103% | [10] 108% | [11] 113% | [13] 106% | [14] 95.5% | [15] 94.1% | [19] 125% | [16] 108% | [17] 112% | [18] 108%

Cc1cc(Cc2cc(C)c(N)cc2N)c(N)cc1N
inactive: [1] 96.7% | [20] 109% | [2] 88.3% | [4]; 10 µM unless noted 146% | [5] 98.8% | [7] 98.8% | [8] 96.8% | [9] 73.2% | [11] 92.8% | [12] 89.7% | [13] 116% | [14] 111% | [15] 82.2% | [19] 87.5% | [16] 94.9% | [17] 93.8% | [18] 95.8%

COc1cc2nn(-c3ccccc3N)nc2cc1OC
inactive: [1] 106% | [2] 106% | [3] 87.6% | [4]; 10 µM unless noted 109% | [5] 109% | [6] 85.6% | [7] 82.3% | [8] 101% | [9] 98.9% | [10] 111% | [11] 100% | [12] 97.1% | [13] 99.6% | [14] 97.7% | [15] 102% | [19] 89% | [16] 112% | [17] 92.6% | [18] 97.9%

COc1cc2c3cc1Oc1c(OC)c(OC)cc4c1C(Cc1ccc(O)c(c1)Oc1ccc(cc1)CC3N(C)CC2)N(C)CC4 (configuration not stated)
96% (inactive) and -100% (active): [4]; 100 µM
active: [1] -16% | [3] 2.84% | [4]; 10 µM 4.81% | [8] 2.18% | [9] -3.59% | [10] -1.66% | [11] -27.4% | [12] 7.71% | [13] -0.193% | [18] 0.974%
inactive: [2] 16.9% | [5] 18.9% | [7] 21.4% | [14] 13.5% | [15] 43% | [19] 13.7% | [16] 18.8% | [17] 55.3%

CC(=O)Cc1ccc(-c2ccccc2)cc1
inactive: [1] 102% | [2] 86.3% | [3] 84.8% | [4]; 10 µM unless noted 101% | [5] 108% | [6] 104% | [7] 89% | [8] 102% | [9] 117% | [10] 102% | [11] 97.5% | [12] 104% | [13] 112% | [14] 109% | [15] 108% | [16] 113% | [17] 99.4% | [18] 103%

COc1cccc(O)c1O
inactive: [1] 72.4% | [20] 99.6% | [2] 74.5% | [4]; 10 µM unless noted 91.2% | [5] 73.2% | [8] 63.8% | [9] 64.8% | [10] 29.9% | [11] 89.2% | [12] 86.2% | [13] 101% | [14] 96.3% | [15] 76.9% | [19] 96.4% | [18] 85.6%
active: [16] 6.36%

COc1cc(/C=N\Nc2ccccc2)ccc1OC(=O)c1ccccc1
inactive: [1] 64.3% | [20] 66.1% | [2] 79.4% | [4]; 10 µM unless noted 96.2% | [5] 45.2% | [6] 40.3% | [8] 37.4% | [9] 38.5% | [10] 49.6% | [11] 54.3% | [12] 80.1% | [19] 60.6% | [16] 70.5% | [18] 51.2%

O=C(CC(=O)c1ccccc1O)c1ccccc1
inactive: [1] 131% | [20] 76.8% | [2] 85.7% | [4]; 10 µM unless noted 87.8% | [5] 99% | [6] 92.2% | [7] 98.6% | [11] 87.6% | [12] 73% | [14] 90.6% | [15] 98.9% | [19] 98.3% | [16] 90.9% | [17] 106% | [18] 64.4%

CN(C)Cc1cc(C(C)(C)CC(C)(C)C)ccc1O
inactive: [1] 71.1% | [20] 98.4% | [3] 76.2% | [4]; 10 µM unless noted 99.8% | [5] 82.4% | [6] 90.7% | [7] 116% | [8] 99.6% | [9] 86.4% | [10] 87.7% | [11] 95.7% | [12] 106% | [13] 98.5% | [14] 86.5% | [15] 94.5% | [19] 85.7% | [16] 88.4% | [17] 106% | [18] 91.5%

COc1ccccc1C1OC2=Nc3cc(C)c(C)cc3NC2C1=O (configuration not stated)
active: [14] -14.2%
inactive: [1] 105% | [20] 83.9% | [2] 81.2% | [4]; 10 µM unless noted 55.1% | [5] 16.5% | [6] 60.3% | [8] 86.8% | [9] 97.8% | [11] 93.5% | [12] 69% | [13] 62.1% | [15] 79.6% | [19] 88.7% | [16] 22.4% | [17] 39.9% | [18] 61.2%

O=C(/C(=N/O)c1ccccc1)c1ccccc1
inactive: [1] 121% | [2] 94.6% | [3] 87.9% | [4]; 10 µM unless noted 108% | [5] 106% | [6] 100% | [7] 91.5% | [8] 97.9% | [9] 123% | [10] 110% | [11] 99.5% | [12] 103% | [13] 111% | [14] 102% | [15] 106% | [16] 116% | [17] 101% | [18] 113%
